Of roughly 7,900 targets only a part is listed; those with a hit were picked by preference. About 0.6% of all pairs of compound and target were hits.
The targets below were run with C1CN(CCC1(CC2=CC=C(C=C2)Cl)N)C3=NC=NC4=C3C=CN4 (assay: log2 fold change, soluble protein after heating vs DMSO (PISA); higher = thermal stabilisation; K562 cells, 10 uM, 30 min; active = over 0.2 and 3.5 SD of the protein, either way, in both replicates (recomputed)).
In short: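 Values are thermal stability changes relative to control samples and are taken from duplicates. They are stated as log2 fold changes. Before quantification by TMTpro 16plex LC-MS/MS with equalised channel sums, K562 cells at 2×10^6 cells/mL were treated with 10 μM compound for 30 min, heated in aliquots for 3 min across 48°C-58°C, pooled, extracted in PBS with 0.5% NP-40 at 4°C, and centrifuged at 21,000xg for 90 min to give the soluble supernatant.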

Sequence of UniProt Q8N2W9 (Q8N2W9 whole entry, looked up): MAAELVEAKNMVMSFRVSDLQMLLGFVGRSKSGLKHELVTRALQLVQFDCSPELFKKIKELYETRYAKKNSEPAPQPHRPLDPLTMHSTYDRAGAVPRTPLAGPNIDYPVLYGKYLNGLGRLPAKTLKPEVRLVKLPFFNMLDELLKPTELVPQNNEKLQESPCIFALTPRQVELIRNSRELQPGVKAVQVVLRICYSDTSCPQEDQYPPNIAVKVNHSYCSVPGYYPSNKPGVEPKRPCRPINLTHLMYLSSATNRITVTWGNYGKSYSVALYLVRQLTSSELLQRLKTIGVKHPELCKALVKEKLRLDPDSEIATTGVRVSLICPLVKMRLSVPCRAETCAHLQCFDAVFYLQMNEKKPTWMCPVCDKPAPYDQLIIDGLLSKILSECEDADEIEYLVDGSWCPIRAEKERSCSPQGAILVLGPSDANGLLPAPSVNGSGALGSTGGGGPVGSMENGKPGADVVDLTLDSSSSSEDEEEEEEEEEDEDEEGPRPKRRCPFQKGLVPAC
Sequence of UniProt Q9BZL4 (Q9BZL4 whole entry, looked up): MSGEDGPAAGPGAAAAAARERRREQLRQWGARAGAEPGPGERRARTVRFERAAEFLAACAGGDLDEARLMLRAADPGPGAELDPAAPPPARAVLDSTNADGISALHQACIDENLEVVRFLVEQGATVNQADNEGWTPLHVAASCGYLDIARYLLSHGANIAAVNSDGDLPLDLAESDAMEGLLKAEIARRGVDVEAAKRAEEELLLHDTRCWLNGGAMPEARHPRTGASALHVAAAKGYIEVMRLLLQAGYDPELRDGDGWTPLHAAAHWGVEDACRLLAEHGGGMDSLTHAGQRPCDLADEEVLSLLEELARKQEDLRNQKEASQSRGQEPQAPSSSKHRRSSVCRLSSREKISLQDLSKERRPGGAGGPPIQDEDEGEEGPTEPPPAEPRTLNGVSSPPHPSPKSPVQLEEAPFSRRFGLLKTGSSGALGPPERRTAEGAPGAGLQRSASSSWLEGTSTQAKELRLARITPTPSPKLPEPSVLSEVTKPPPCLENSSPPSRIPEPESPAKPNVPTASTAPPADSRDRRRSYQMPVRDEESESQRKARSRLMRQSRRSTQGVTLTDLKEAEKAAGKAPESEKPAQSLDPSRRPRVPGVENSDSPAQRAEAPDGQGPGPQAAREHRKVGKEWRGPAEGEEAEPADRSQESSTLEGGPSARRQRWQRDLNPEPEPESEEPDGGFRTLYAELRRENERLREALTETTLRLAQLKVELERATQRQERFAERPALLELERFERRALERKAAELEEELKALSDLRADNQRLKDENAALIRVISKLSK
Sequence of UniProt Q96RV3 (Q96RV3 whole entry, looked up): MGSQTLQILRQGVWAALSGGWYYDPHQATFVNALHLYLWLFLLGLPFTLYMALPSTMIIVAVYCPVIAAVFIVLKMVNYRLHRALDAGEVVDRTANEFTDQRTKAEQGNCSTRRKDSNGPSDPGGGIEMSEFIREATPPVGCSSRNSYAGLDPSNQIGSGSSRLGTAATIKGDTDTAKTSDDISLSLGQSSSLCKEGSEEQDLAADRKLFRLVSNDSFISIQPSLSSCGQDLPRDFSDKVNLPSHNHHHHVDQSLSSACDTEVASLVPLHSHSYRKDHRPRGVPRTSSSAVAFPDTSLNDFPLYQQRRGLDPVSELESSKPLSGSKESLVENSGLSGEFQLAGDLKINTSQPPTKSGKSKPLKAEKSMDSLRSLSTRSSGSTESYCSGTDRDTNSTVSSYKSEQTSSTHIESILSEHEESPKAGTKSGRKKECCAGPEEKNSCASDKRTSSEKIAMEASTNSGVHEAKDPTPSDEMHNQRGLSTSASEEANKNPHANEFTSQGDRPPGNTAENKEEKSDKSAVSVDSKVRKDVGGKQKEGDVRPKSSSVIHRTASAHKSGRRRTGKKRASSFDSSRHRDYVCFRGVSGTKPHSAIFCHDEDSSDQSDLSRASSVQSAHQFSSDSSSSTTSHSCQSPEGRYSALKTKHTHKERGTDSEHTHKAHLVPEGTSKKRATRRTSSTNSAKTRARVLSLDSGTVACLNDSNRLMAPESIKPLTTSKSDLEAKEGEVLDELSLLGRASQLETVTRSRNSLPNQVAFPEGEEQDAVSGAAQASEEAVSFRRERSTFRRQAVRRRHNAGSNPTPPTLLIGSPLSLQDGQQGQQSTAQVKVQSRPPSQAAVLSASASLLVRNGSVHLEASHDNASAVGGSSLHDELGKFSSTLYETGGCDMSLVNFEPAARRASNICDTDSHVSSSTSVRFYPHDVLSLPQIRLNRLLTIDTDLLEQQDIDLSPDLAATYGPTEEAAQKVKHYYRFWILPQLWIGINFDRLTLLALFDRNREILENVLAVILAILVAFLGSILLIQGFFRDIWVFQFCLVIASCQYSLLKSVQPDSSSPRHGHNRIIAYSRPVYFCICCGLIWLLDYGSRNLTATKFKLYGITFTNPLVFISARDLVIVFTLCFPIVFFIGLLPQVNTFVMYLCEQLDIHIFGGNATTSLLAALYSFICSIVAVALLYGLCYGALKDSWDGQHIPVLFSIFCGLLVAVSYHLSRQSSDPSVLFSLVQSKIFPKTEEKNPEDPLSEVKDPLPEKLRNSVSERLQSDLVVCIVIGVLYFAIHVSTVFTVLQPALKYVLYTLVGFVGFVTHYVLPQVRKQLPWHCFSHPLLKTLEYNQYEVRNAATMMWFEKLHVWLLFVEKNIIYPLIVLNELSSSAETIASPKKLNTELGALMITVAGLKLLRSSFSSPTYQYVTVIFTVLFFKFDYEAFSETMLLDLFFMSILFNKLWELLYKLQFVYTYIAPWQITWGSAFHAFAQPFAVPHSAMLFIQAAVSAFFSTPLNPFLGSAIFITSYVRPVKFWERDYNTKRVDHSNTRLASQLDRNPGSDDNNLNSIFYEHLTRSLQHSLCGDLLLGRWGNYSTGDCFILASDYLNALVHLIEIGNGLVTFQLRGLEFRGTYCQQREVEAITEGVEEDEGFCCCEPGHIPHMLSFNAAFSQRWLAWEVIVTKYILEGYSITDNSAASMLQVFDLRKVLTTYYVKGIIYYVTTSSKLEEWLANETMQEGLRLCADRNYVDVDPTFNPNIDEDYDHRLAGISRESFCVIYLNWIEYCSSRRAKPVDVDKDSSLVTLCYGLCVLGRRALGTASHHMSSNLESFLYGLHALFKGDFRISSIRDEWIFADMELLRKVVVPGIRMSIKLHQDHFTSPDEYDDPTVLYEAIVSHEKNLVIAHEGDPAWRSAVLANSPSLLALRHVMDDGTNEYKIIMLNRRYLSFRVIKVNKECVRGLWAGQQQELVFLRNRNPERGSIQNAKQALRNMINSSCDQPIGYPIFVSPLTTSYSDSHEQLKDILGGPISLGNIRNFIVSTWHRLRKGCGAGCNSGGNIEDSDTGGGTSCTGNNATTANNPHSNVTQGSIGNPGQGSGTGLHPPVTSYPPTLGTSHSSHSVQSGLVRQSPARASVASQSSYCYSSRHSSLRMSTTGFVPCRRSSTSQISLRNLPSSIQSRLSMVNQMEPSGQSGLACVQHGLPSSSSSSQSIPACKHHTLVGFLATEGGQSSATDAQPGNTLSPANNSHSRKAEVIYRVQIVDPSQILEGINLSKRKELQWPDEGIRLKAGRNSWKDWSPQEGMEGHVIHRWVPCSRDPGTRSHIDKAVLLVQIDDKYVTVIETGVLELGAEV
Sequence of UniProt Q5JVF3 (Q5JVF3 whole entry, looked up): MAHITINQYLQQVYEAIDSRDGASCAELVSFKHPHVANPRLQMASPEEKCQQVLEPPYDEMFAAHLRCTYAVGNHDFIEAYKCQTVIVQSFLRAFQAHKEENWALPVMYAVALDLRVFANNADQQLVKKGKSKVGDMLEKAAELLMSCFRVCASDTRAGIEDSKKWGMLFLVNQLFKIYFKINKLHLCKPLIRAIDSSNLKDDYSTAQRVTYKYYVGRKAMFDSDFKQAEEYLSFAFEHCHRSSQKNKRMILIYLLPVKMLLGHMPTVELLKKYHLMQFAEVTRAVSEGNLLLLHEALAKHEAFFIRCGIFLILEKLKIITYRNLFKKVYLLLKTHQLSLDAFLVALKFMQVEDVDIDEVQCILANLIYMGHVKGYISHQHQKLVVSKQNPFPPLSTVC
Sequence of UniProt P07205 (P07205 whole entry, looked up): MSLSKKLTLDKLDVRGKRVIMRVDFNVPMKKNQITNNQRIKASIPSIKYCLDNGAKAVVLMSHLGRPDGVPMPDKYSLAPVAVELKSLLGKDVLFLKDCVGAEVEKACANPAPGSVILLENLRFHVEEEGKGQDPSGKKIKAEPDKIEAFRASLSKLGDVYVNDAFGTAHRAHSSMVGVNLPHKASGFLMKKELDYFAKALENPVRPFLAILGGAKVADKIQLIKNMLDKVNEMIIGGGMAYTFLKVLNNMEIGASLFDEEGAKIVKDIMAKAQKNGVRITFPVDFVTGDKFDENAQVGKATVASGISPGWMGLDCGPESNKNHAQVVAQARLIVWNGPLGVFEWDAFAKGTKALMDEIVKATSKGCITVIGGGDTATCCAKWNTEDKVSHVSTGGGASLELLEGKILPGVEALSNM
Sequence of UniProt Q9UHX1 (Q9UHX1 whole entry, looked up): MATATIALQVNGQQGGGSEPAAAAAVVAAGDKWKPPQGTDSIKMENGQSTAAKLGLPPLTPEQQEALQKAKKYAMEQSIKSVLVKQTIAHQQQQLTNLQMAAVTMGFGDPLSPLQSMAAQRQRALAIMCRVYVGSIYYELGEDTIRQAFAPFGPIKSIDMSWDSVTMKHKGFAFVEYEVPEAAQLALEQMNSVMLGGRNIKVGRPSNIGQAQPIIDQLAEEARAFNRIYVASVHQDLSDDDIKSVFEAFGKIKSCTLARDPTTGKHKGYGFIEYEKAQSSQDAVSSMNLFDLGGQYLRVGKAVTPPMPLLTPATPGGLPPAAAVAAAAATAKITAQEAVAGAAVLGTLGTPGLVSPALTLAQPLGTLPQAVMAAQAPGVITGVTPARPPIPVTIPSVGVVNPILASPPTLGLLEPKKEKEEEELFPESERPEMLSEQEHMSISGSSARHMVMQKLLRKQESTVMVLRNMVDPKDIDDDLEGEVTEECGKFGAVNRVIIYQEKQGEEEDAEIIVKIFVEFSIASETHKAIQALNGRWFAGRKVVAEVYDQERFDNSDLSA

log2 fold change, inactive:
PPP1R12C (UniProt Q9BZL4) -0.238, PSMD8 (UniProt K7ERW6) -0.148, PI4K2B (UniProt Q8TCG2) -0.173, POLB (UniProt P06746) 0.002, PUM1 (UniProt Q14671) -0.024, PTK2B (UniProt Q14289) 0.105, PCID2 (UniProt Q5JVF3) -0.161, PSMC3 (UniProt E9PLG2) -0.045, POGZ (UniProt Q7Z3K3) 0.115, PCNX1 (UniProt Q96RV3) -0.041, PSMA3 (UniProt H0YJ03) 0.2, PIAS4 (UniProt Q8N2W9) -0.045, PKM isoform 2 (UniProt P14618) 0.003, PGK2 (UniProt P07205) 0.029, PNPLA4 (UniProt P41247) 0.029, PEX5 isoform 4 (UniProt P50542) -0.078, PRR14L (UniProt Q5THK1) -0.023, PUF60 isoform 2 (UniProt Q9UHX1) -0.148
